In PubChem BioAssay AID1851 (National Center for Advancing Translational Sciences (NCATS), 2009):
Values joined by “and” are separate entries in the source; they are usually repeats but may differ in a detail not shown here. Equal entries are not always repeated. Hit rate of the full screen: of about 16,000 compounds, about 5,800 (36%) were called active. Roughly 23% stayed inconclusive and do not appear here. The call rests on the fitted dose curve; in most records, active means well fitted curve in the direction sought with a large enough effect; inconclusive means small, poorly fitted or top-dose-only effect, or effect the other way; inactive means no such curve, though single readings can be large or run the other way. Some of the results follow. Where a structure was tested more than once in an assay, its records may differ in their call.

biological target: Cytochrome P450 2C19 (Homo sapiens) (UniProt P33261); test: Cytochrome panel assay with activity outcomes; conditions: recombinant CYP, pro-luciferin dealkylation, luminescence, p450-cyp2c19; series mostly up to 57.1 µM; activity, negative = inhibition: at the top concentration
On the % scale 0 is the no-effect control and ±100 the full control effect.

Cytochrome P450 2C19 (Homo sapiens), sequence (P33261 whole entry, looked up): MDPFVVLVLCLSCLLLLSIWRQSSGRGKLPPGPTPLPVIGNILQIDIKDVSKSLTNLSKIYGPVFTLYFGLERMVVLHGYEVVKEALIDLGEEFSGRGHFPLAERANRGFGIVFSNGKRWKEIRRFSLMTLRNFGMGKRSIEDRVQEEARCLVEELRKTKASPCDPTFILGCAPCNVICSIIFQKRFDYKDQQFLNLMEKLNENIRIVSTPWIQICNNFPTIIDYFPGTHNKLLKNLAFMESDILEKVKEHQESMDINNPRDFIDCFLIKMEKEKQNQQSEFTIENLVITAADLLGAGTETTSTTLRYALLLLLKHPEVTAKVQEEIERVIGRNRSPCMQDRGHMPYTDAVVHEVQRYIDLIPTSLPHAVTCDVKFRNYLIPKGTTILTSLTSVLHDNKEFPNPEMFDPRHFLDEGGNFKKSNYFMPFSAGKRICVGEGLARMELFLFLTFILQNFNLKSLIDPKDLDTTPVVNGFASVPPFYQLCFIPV

AC50, inactive and 6.31 µM (active):
CN1C(C(=O)Nc2ccccn2)=C(O)c2ccccc2S1(=O)=O

AC50, inactive:
c1cc(CN2CCCCC2)cc(OCCCNc2nc3ccccc3s2)c1

AC50, active:
CN1CCN(c2cc(-c3ccccc3C(F)(F)F)ncn2)CC1 10 µM
CCOc1cc(NC(=S)NCC2CCCO2)c(OCC)cc1NC(=O)c1cccc(C)c1 (stereo not given) 11.2 µM
Cc1nc(Oc2ccc(Cl)cc2)c2oc3ccccc3c2n1 2 µM
O=Nc1c(O)n(Cc2ccc(Cl)cc2)c2ccccc12 0.794 µM
N#Cc1ccc(-c2ccc(F)cc2)nc1Oc1ccc(Cl)c(Cl)c1 3.55 µM
Cc1ccc(C)c(Cn2cnc3c(cnn3C(C)(C)C)c2=O)c1 0.398 µM
COC(=O)C[C@@H]1O[C@H]1[C@H](C)[C@@H](OC)C(C)C 3.98 µM
CC(C)NC(=O)c1ccc(-c2cccc(C(F)(F)F)c2)o1 7.08 µM
Cc1cccc(NC(=S)NC(=O)CCc2ccccc2)c1 5.62 µM
O=C(C1CCN(S(=O)(=O)c2cccc3nsnc23)CC1)N1CCN(c2ccccc2F)CC1 22.4 µM
Cc1n[nH]c(=O)nc1NCc1ccccc1Cl 28.2 µM
CC1(C)CC(NCc2ccc3c(c2)OCO3)CCO1 (stereo not given) 11.2 µM
O=C(CCNC(=O)Cn1cnc2ccccc2c1=O)NCC1COc2ccccc2O1 (stereo not given) 28.2 µM
NCCCNCCCCNCCCN 7.94 µM
CCOC(=O)C(=CNc1ncccc1C)C(=O)OCC 0.891 µM
CN(CC[C@@H](Oc1ccc(-c2ccccc2)cc1)c1ccc(F)cc1)CC(=O)O 6.31 µM
Cc1cc(C)n2nc(-c3sccc3-n3cccc3)cc2n1 7.08 µM
Cc1cccc(C)c1NC(=O)C(NC=O)c1ccccc1Cl (stereo not given) 7.94 µM
CC1=CC(C)(C)NC(=S)N1c1cccc(C)c1 3.98 µM
CSc1ccc(Cl)c(C(=O)NCCOc2cc(C)ccc2C(C)C)c1 5.01 µM
FC(F)(F)c1cccc(NC(=S)Nc2cccc(Cl)c2)c1 1.78 µM
Cc1c(Cl)cnc(NC(=O)COC(=O)CCS(=O)(=O)c2ccccc2)c1Cl 20 µM
COc1cccc(Cn2c(=O)c(-c3cccc(C#N)c3)nc3cnc(OC)nc32)c1 10 µM
CC(=O)N1N=C(c2cccc([N+](=O)[O-])c2)OC1c1ccc(Cl)cc1Cl (stereo not given) 0.447 µM
O=C1c2ccccc2C(=O)N1CCCCN(C(=O)c1ccc([N+](=O)[O-])cc1)c1ccc(Cl)cc1 4.47 µM
O=C(CSc1nc2ccccc2s1)Nc1nccs1 1.58 µM
CC1=CC(C)(C)N(C)C(=O)N1c1ccc(Cl)cc1 15.8 µM
Cc1nc(SCC(=O)c2ccc(F)cc2)c([N+](=O)[O-])[nH]1 8.91 µM
CCn1c(SCC(=O)c2ccc(OC)cc2)nnc1C1CC1 11.2 µM
O=C(Nc1ccccc1)N(Cc1ccccc1)CC(O)C(F)(F)F (stereo not given) 5.01 µM
Cc1cc(OCCn2cc(/C(N)=N/O)c3ccccc32)ccc1Cl 0.708 µM
CCC(Sc1nc2n[nH]c(C)c2c(=N)n1-c1cccc(Cl)c1)C(=O)NCCOC (stereo not given) 10 µM
Cc1ccc(C(=O)C(OC(=O)CNS(=O)(=O)c2ccccc2)c2ccccc2)cc1 (stereo not given) 10 µM
COC(=O)C1=C(C)NC2=C(C(=O)CCC2)C1c1cn(Cc2ccc(Cl)cc2Cl)nc1-c1ccccc1 (stereo not given) 2.24 µM
CCOc1cc(/C=N/NC(=O)c2cccc([N+](=O)[O-])c2)ccc1OS(=O)(=O)c1ccccc1 14.1 µM
O=C(/C=C/c1ccco1)Nc1ccc(Oc2ccccc2)cc1 5.01 µM
CC(Sc1nnc(C(C)N(C)C)n1-c1ccc(Cl)cc1)C(=O)Nc1ccc2c(c1)OCO2 (stereo not given) 22.4 µM
COC(=O)N[C@H](c1ccccc1)[C@@]1(C)C[C@@H]1[C@@H](C)C(=O)Nc1ccc2ccccc2c1 3.16 µM
Cc1ccc(S(=O)(=O)Nc2nc3ccccc3nc2N2CCc3ccccc3C2)cc1 5.01 µM
CCCC[C@@H]1C[C@H]1C(NC(=O)c1ccco1)c1ccc(-c2ccccc2)cc1 (stereo not given in full) 25.1 µM
O=C(COC(=O)c1ccccc1Nc1cccc(C(F)(F)F)c1)NCc1ccco1 2 µM

activity, negative = inhibition, inactive:
O=C(c1ccncc1)N1CCC2(CC1)CN(Cc1cc(C(F)(F)F)cc(C(F)(F)F)c1)C2 3.88%
COc1cc2c3cc1Oc1c(OC)c(OC)cc4c1[C@@H](Cc1ccc(O)c(c1)Oc1ccc(cc1)C[C@@H]3N(C)CC2)CN(C)C4 -44.9% [at 11.4 µM]
CC(C)NC(=O)c1ccccc1NC(=O)/C=C/c1ccc([N+](=O)[O-])cc1 -23.5%
CC[N+](CC)(CC)CC[C@](O)(c1ccccc1)C1CCCCC1 -27.2% [at 25.6 µM]
N#CC1=C(N)OC2=C(C(=O)CCC2)C12CCC1(CC2)OCCO1 -60.8%
NS(=O)(=O)c1cc(Br)c(N=Nc2ccc(O)c3ncccc23)c(Br)c1 -10.5% [at 11.4 µM]
Cc1ccc(-n2c(O)cnc2Nc2nc(C)cc(C)n2)cc1 -16.7%
N#Cc1cccc(-c2ccc3ncnc(NCc4ccccc4)c3c2)c1 -32.2%
COc1ccccc1CN1CCCC2(CCN(C(=O)c3c(C)noc3C)CC2)C1 -37.8%
CCCCNN -44.3% [at 11.4 µM]
CC[C@@]12CCCN3CCc4c(n(c5ccccc45)C(=O)C1)[C@H]32 -19.6% [at 11.4 µM]
Cn1c(=O)c2c(n(Cc3ccccc3)c1=O)NC(=O)C2CC(=O)NCc1cccc(Cl)c1 (stereo not given) 13.5%
CN1CCN(c2ncc3nc(-c4cccc(C#N)c4)c(=O)n(CCC#N)c3n2)CC1 11.8%
Clc1ccc(CSC2=NCCN2)cc1Cl -10.9% [at 11.4 µM]
O=C(Nc1cccc(-c2cnc3ccccc3n2)c1)c1ccc(Cl)cc1 12.6%
CCCCCCCCCCCCCCCCCCNC(=O)OC[C@@H](COP(=O)([O-])OCC[n+]1ccsc1)OC 4.66%
Cn1c(=O)c(-c2cc(F)cc(F)c2)nc2cnc(Oc3ccccc3)nc21 -42.9%
C#CCSc1nnc(-c2sc3ccccc3c2Cl)o1 -28.6%
CC(=O)N1CCC(=O)N(C(C)C)c2ccccc21 -13.2%
O=C(c1cccc(F)c1)N1CCC2(CC1)CCN(c1ccncc1)CC2 -19%
CNc1c2c(nn1C)CCCC2 -23.5%
CCc1nnc(NC(=O)CCC(=O)N2CCN(c3ccccn3)CC2)s1 -16.9%
CC(C)C12CC[C@@]3(CC[C@H]4[C@@](C)(CCC[C@]4(C)C(=O)O)[C@@H]3C1)[C@@H](CN)C2 8.51% [at 11.4 µM]
Cc1cc2c(nc1C)CCCCN2C[C@H](O)CN1CCCc2nc(-c3ccc(Br)cc3)ccc21 -10.8% [at 11.4 µM]
O=S(=O)(c1ccccc1)N1CCC2(CCN(Cc3nccs3)CC2)CC1 -13.1%
CN(Cc1n[nH]c(=S)n1C)S(=O)(=O)c1ccccc1 -24.8%
NCC[C@H]1CCC[C@H](CCN)N1 -4.62%
N#Cc1cc2[nH]c(=O)c(=O)[nH]c2cc1[N+](=O)[O-] -9.46%
O=C(c1cc(C(F)(F)F)cc(C(F)(F)F)c1)N1CCC2(CC1)CN(c1ccncc1)C2 -19.3%
Cn1c(=O)c(-c2cccc(C#N)c2)nc2cnc(Oc3ccccc3)nc21 25.2%
CCNc1ncc2nc(-c3ccccc3)c(=O)n(C)c2n1 -12.8%
COC(=O)CCC(=O)NNC(=O)c1ccc(Br)cc1 -12.7%
O=C(O)NCC1CCCCC1 (tested in a mixture with another compound) -22.4% [at 11.4 µM]
Cc1cccc(Nc2ccncc2S(=O)(=O)NC(=O)NC(C)C)c1 -12.7% [at 25.6 µM]
C[C@@H](NCc1cc(Br)cc2[nH]c(=O)c(=O)[nH]c12)P(=O)(O)O 19.9%
COc1ccc(C(C(=O)NC2CCCC2)N(C(=O)c2snc(-c3ccc(F)cc3)c2N)c2ccc(F)cc2)cc1 (stereo not given) -24.1%
Nc1ncnc2c1ncn2[C@@H]1CCCO1 14.6%
CN(C)CCCn1cc(C2=C(c3c[nH]c4ccccc34)C(=O)NC2=O)c2ccccc21 -39.8%
CS[C@@H](CC(=O)O)C(=O)O 17.7% [at 11.4 µM]
COc1cccc(Nc2ncc3nc(C)c(=O)n(C4CC4)c3n2)c1 -10.3%
O=C(c1cccc(F)c1)N1CCC2(CC1)CN(C(c1ccccc1)c1ccccc1)C2 18.4%
CCn1c(=O)[nH]c2cc(Cl)c(Cl)cc21 -23.1%
Cc1cnc(CNc2nc(-c3ccccc3C)nc3ccccc23)cn1 -36.4%
O=C(O)c1cc(=O)[nH]c(SCc2ccccc2)n1 -23.4% [at 11.4 µM]
OC[C@@H](O)CN1CCN(c2ccccc2)CC1 39.7% [at 25.6 µM]
O=C1[C@H]2CCn3c(=O)n(-c4ccccc4)c(=O)n3[C@H]2[C@H](O)[C@H]2O[C@@H]12 -1.55% [at 11.4 µM]
NC(N)=NC(N)=Nc1ccc(S(N)(=O)=O)cc1 28.1% [at 11.4 µM]
Cc1nc(N=Nc2cc(S(=O)(=O)O)ccc2S(=O)(=O)O)c(COP(=O)(O)O)c(C=O)c1O -31.8%
COCn1c2ccccc2c2nnc(C(C)=O)nc21 5.57% [at 11.4 µM] and -2.14% [at 11.4 µM]
N[C@@H](Cc1cnc[nH]1)C(=O)O 36.4%
CC[C@@]1(O)C(=O)COc2c1cc1n(c2=O)Cc2c-1nc1cccc(C(C)C)c1c2[Si](C)(C)C 27.7%
CN(C(=O)Cn1nnc(-c2cccc(C(F)(F)F)c2)n1)C1CCCCC1 7.73%
